Measured values as given in PubChem BioAssay (NCI).
The panel holds about 83,000 compounds, 20% with a hit somewhere; the sample as a whole holds those more often.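 A percent growth of 40 corresponds to 60% growth inhibition; 0 means no net growth; -100 means all cells died. Active threshold: below 10.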 Active and inactive are the calls of the source.

Columns and labels:
Assay in all cases: NCI-60 one-dose screen, 48 h (100 = growth as untreated, 0 = no growth, -100 = all killed)
Details in all cases: 10 µM unless noted
SR leukemia = system: SR leukemia
RPMI-8226 leukemia = system: RPMI-8226 leukemia
OVCAR-8 ovarian = system: OVCAR-8 ovarian
OVCAR-5 ovarian = system: OVCAR-5 ovarian
OVCAR-4 ovarian = system: OVCAR-4 ovarian
SK-OV-3 ovarian = system: SK-OV-3 ovarian
IGROV1 ovarian = system: IGROV1 ovarian
OVCAR-3 ovarian = system: OVCAR-3 ovarian
HS 578T breast = system: HS 578T breast
NCI/ADR-RES ovarian = system: NCI/ADR-RES ovarian

Measured: growth

CC(C)(C)c1nc(-c2ccc(O)c(O)c2)cs1
inactive: SR leukemia 26.9% | RPMI-8226 leukemia 39.2% | OVCAR-8 ovarian 60.9% | OVCAR-5 ovarian 91% | OVCAR-4 ovarian 76.2% | SK-OV-3 ovarian 90.6% | IGROV1 ovarian 43.8% | OVCAR-3 ovarian 61.2% | HS 578T breast 85.9% | NCI/ADR-RES ovarian 35.5%

Cc1nc([P+](c2ccccc2)(c2ccccc2)c2ccccc2)c(Sc2sc(-c3ccccc3)nc2[P+](c2ccccc2)(c2ccccc2)c2ccccc2)o1
inactive: SR leukemia 18.6% | OVCAR-5 ovarian 41.3% | IGROV1 ovarian 10.3% | HS 578T breast 14% | NCI/ADR-RES ovarian 75%
active: RPMI-8226 leukemia -7.25% | OVCAR-8 ovarian 8.83% | OVCAR-4 ovarian -1.77% | SK-OV-3 ovarian -12.2% | OVCAR-3 ovarian -1.45%

CC1(C)C(=O)/C(=C\c2ccco2)C[C@]2(C)[C@H]3CC[C@@H]4[C@@H](C(=O)/C=C/c5ccco5)CC[C@@]4(C)[C@]3(C)CC[C@@H]12
inactive: SR leukemia 71% | RPMI-8226 leukemia 75.5% | OVCAR-8 ovarian 80.5% | OVCAR-5 ovarian 115% | OVCAR-4 ovarian 83.6% | SK-OV-3 ovarian 109% | IGROV1 ovarian 96.2% | OVCAR-3 ovarian 95.2% | HS 578T breast 77.8% | NCI/ADR-RES ovarian 95.1%

O=C(/C=C/c1cccc2ccccc12)Nc1ncc(Cc2ccccc2)s1
active: RPMI-8226 leukemia 8.58% | OVCAR-4 ovarian 6.74% | OVCAR-3 ovarian -17.8% | NCI/ADR-RES ovarian -8.05%
inactive: SR leukemia 13.1% | OVCAR-8 ovarian 29% | OVCAR-5 ovarian 22.7% | SK-OV-3 ovarian 20.9% | IGROV1 ovarian 15.8% | HS 578T breast 12.7%

N=c1c(S(=O)(=O)c2ccccc2)cc2c(=O)n3ccccc3nc2n1C1CCCC1
inactive: SR leukemia 82.4% | RPMI-8226 leukemia 92.9% | OVCAR-8 ovarian 88.3% | OVCAR-5 ovarian 103% | OVCAR-4 ovarian 95.5% | SK-OV-3 ovarian 104% | IGROV1 ovarian 97% | OVCAR-3 ovarian 93.9% | HS 578T breast 95.6% | NCI/ADR-RES ovarian 87.4%

O=C1OC(c2ccc(Cl)c(Cl)c2)=C/C1=C/c1cccc([N+](=O)[O-])c1
inactive: SR leukemia 117% | RPMI-8226 leukemia 99% | OVCAR-8 ovarian 99.4% | OVCAR-5 ovarian 96.1% | OVCAR-4 ovarian 116% | SK-OV-3 ovarian 96.5% | IGROV1 ovarian 81.8% | OVCAR-3 ovarian 111% | HS 578T breast 97.7% | NCI/ADR-RES ovarian 104%

Fc1ccc(Nc2nnc(-c3ccc(Cl)cc3)o2)cc1
inactive: SR leukemia 90.8% | RPMI-8226 leukemia 99.8% | OVCAR-8 ovarian 86.7% | OVCAR-5 ovarian 98.3% | OVCAR-4 ovarian 94.7% | SK-OV-3 ovarian 77.4% | IGROV1 ovarian 90.2% | OVCAR-3 ovarian 110% | HS 578T breast 107% | NCI/ADR-RES ovarian 99%

CCN1CCN(C(=O)[C@]23CCC(C)(C)C[C@H]2C2=CC[C@@H]4[C@@]5(C)CC/C(=N/O)C(C)(C)[C@@H]5CC[C@@]4(C)[C@]2(C)CC3)CC1
active: SR leukemia 0.702% | OVCAR-4 ovarian -20.5%
inactive: RPMI-8226 leukemia 16.6% | OVCAR-8 ovarian 56.9% | OVCAR-5 ovarian 78.1% | SK-OV-3 ovarian 105% | IGROV1 ovarian 68% | OVCAR-3 ovarian 53.5% | HS 578T breast 84.2% | NCI/ADR-RES ovarian 60.1%

COC(=O)[C@]12CC[C@@H](C)[C@H](C)[C@@H]1C1=CC[C@@H]3[C@@]4(C)C[C@@H](OC(C)=O)[C@H](OC(C)=O)[C@@](C)(COC(C)=O)[C@@H]4[C@H](O)C[C@@]3(C)[C@]1(C)CC2
active: SR leukemia 2.75% | RPMI-8226 leukemia 5.96% | SK-OV-3 ovarian 2.45%
inactive: OVCAR-8 ovarian 16.9% | OVCAR-5 ovarian 34.6% | OVCAR-4 ovarian 19.3% | IGROV1 ovarian 36.7% | OVCAR-3 ovarian 15% | HS 578T breast 35.9% | NCI/ADR-RES ovarian 10.5%

CC(C)C[C@@H](NC(=O)[C@@H](Cc1ccccc1)NC(=O)c1cnccn1)B1O[C@H]2[C@H](O)[C@@H](C(=O)NCCCC[C@@H]3NC(=O)[C@@H](Cc4ccccc4)NC(=O)[C@H](CC(=O)O)NC(=O)CNC(=O)[C@H](CCCN=C(N)N)NC3=O)O[C@@H](CN)[C@H]2O1
active: SR leukemia 1.66% | RPMI-8226 leukemia 0.803% | OVCAR-8 ovarian -42.6% | OVCAR-5 ovarian -19.2% | OVCAR-4 ovarian -27.9% | SK-OV-3 ovarian -42.2% | IGROV1 ovarian 4.07% | OVCAR-3 ovarian -55.3% | HS 578T breast 4.75% | NCI/ADR-RES ovarian 7.01%

N#C/C(=C\c1ccc(-c2ccccc2)o1)c1nc(-c2ccco2)cs1
inactive: SR leukemia 103% | RPMI-8226 leukemia 49.6% | OVCAR-8 ovarian 96.9% | OVCAR-5 ovarian 53.8% | OVCAR-4 ovarian 11% | SK-OV-3 ovarian 97.2% | IGROV1 ovarian 43.1% | OVCAR-3 ovarian 78.7% | HS 578T breast 95.7% | NCI/ADR-RES ovarian 95.5%

COC(=O)CNc1nc(N(C)O)nc(N(C)O)n1
active: OVCAR-3 ovarian -6.47%
inactive: SR leukemia 34.3% | RPMI-8226 leukemia 36.4% | OVCAR-8 ovarian 34.3% | OVCAR-5 ovarian 87.7% | OVCAR-4 ovarian 29.3% | SK-OV-3 ovarian 50.8% | IGROV1 ovarian 48% | HS 578T breast 77.8% | NCI/ADR-RES ovarian 21.3%

CN(C)c1ccc(N=C2C=CC(=O)C=C2)cc1
inactive: SR leukemia 25.9% | RPMI-8226 leukemia 61.1% | OVCAR-8 ovarian 81.7% | OVCAR-5 ovarian 120% | OVCAR-4 ovarian 70.4% | SK-OV-3 ovarian 99.7% | IGROV1 ovarian 96.5% | HS 578T breast 72.5% | NCI/ADR-RES ovarian 90.8%
active: OVCAR-3 ovarian -14.8%

Clc1ccccc1-c1nc(Nc2nc3ccccc3s2)nc(C(Cl)(Cl)Cl)n1
active: OVCAR-3 ovarian 4.03%
inactive: SR leukemia 79.6% | RPMI-8226 leukemia 10.1% | OVCAR-8 ovarian 68.6% | OVCAR-5 ovarian 74.3% | OVCAR-4 ovarian 64.6% | SK-OV-3 ovarian 56.8% | IGROV1 ovarian 54.3% | HS 578T breast 70% | NCI/ADR-RES ovarian 50.6%

CN(C)CCCC1(c2ccc(F)cc2)OCc2cc(-c3ccc(C(F)(F)F)nc3)ccc21 (stereo not given)
inactive: SR leukemia 11.9% | RPMI-8226 leukemia 69.2% | OVCAR-8 ovarian 83.6% | OVCAR-5 ovarian 85.5% | OVCAR-4 ovarian 66.4% | SK-OV-3 ovarian 80.3% | IGROV1 ovarian 66.5% | OVCAR-3 ovarian 84.6% | HS 578T breast 61.9% | NCI/ADR-RES ovarian 84.1%

N=c1ccc2nc3c(cc(N)c4ccccc43)oc-2c1
active: SR leukemia -41% | RPMI-8226 leukemia -49.3% | OVCAR-8 ovarian -54.1% | OVCAR-5 ovarian -100% | OVCAR-4 ovarian -100% | SK-OV-3 ovarian -96.3% | IGROV1 ovarian -29.4% | OVCAR-3 ovarian -90.1% | HS 578T breast -23.3% | NCI/ADR-RES ovarian -57.7%

N#CCCCCCn1c2ccccc2c2c3c(c4c5ccccc5n(CCCCCC#N)c4c21)C(=O)N(O)C3=O
inactive: SR leukemia 42.9% | RPMI-8226 leukemia 37.7% | OVCAR-8 ovarian 69.4% | OVCAR-5 ovarian 109% | OVCAR-4 ovarian 93.4% | SK-OV-3 ovarian 71.2% | IGROV1 ovarian 75.2% | OVCAR-3 ovarian 96.1% | HS 578T breast 92.7% | NCI/ADR-RES ovarian 85.9%

c1ccc(C2Cc3ccccc3C2=NC2CCCCC2)cc1 (stereo not given)
inactive: SR leukemia 91.1% | RPMI-8226 leukemia 100% | OVCAR-8 ovarian 107% | OVCAR-5 ovarian 90.8% | OVCAR-4 ovarian 102% | SK-OV-3 ovarian 110% | IGROV1 ovarian 112% | OVCAR-3 ovarian 121% | HS 578T breast 113% | NCI/ADR-RES ovarian 113%

Nc1c(C(=O)Nc2cccc3ccccc23)sc2nc3c(cc12)CCCC3
inactive: RPMI-8226 leukemia 28.3% | OVCAR-8 ovarian 33.8% | OVCAR-5 ovarian 44.7% | OVCAR-4 ovarian 52.7% | SK-OV-3 ovarian 36.8% | IGROV1 ovarian 45.4% | HS 578T breast 27.8%
active: SR leukemia 9.22% | OVCAR-3 ovarian 2.02% | NCI/ADR-RES ovarian 0.722%

O=C(CCCCCn1c2ccccc2c2c3c(c4c5ccccc5[nH]c4c21)C(=O)N(O)C3=O)N1CCOCC1
inactive: RPMI-8226 leukemia 14.9% | OVCAR-8 ovarian 41.7% | OVCAR-5 ovarian 116% | OVCAR-4 ovarian 64.5% | SK-OV-3 ovarian 70.4% | OVCAR-3 ovarian 40.9% | HS 578T breast 66.5% | NCI/ADR-RES ovarian 73.7%
active: SR leukemia 8.26% | IGROV1 ovarian -26.5%

Cn1nc(-c2ccccc2)c2c(-c3ccccc3)onc2c1=O
inactive: SR leukemia 26.4% | RPMI-8226 leukemia 24.9% | OVCAR-8 ovarian 51.9% | OVCAR-5 ovarian 66.5% | OVCAR-4 ovarian 72.1% | SK-OV-3 ovarian 13.3% | IGROV1 ovarian 51.3% | OVCAR-3 ovarian 12.2% | HS 578T breast 15.8% | NCI/ADR-RES ovarian 45.8%

C=C(C)[C@@H]1CC[C@]2(C(=O)NNC(=O)c3cccnc3)CC[C@]3(C)[C@H](CC[C@@H]4[C@@]5(C)CCCNC(C)(C)[C@@H]5CC[C@]43C)[C@@H]12
inactive: SR leukemia 18.9% | RPMI-8226 leukemia 46.6% | OVCAR-8 ovarian 76.7% | OVCAR-5 ovarian 96.9% | OVCAR-4 ovarian 75.3% | SK-OV-3 ovarian 107% | IGROV1 ovarian 91% | OVCAR-3 ovarian 81.2% | HS 578T breast 67.3% | NCI/ADR-RES ovarian 90.5%

CN(C)c1cccc2[nH]c(-c3[nH]ncc3Nc3ccnc(N)n3)nc12
active: SR leukemia 7.64% | RPMI-8226 leukemia -15.6% | OVCAR-8 ovarian -22.7% | OVCAR-5 ovarian -1.19% | OVCAR-4 ovarian -11.7% | SK-OV-3 ovarian 0.381% | IGROV1 ovarian -11% | OVCAR-3 ovarian -6.36% | HS 578T breast -13.8% | NCI/ADR-RES ovarian -1.48%
